Test [1] can be described thus: Wnt pathway potentiators raising nuclear beta-catenin – imaging, WNT3A-conditioned medium, mouse C2C12, NPC library, primary screen (AID 1117326; in the data active = nuclear beta-catenin stimulation mostly above about 4.2%, no sharp cut-off; inactive = mostly below about 10%). The settings on record: stronger effect = higher value.
The nature of test [2]: stimulators of insulin release from INS-1E, primary screen, cell-based, 5 mM glucose, NPC library (AID 1117329;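 active = compound raises insulin release from rat beta cells at 5 mM glucose, no numeric limit stated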). The settings on record: rat INS-1E insulin secretion, at 10 µM, stronger effect = higher value.
Test [3] in a line: growth inhibition of GSK3B-pretreated HCT116 cells – cell-based, CellTiter-Glo, 0.2 to 20 µM (AID 1117336;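 active = compounds lowering colon cancer cell viability after pretreatment blocking the GSK3B kinase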). The conditions noted are these: HCT116 viability after GSK3B inhibitor, at 20 µM, stronger effect = higher value. For orientation: Cellular ATP, detected with luciferase, serves as a proxy for viable cell number.
Test [4] is described as follows: inhibition of endothelial tube formation, primary screen, imaging, VEGF stimulated, CD31 staining, tube area, NPC library (AID 1117340;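 active = compound that reduces growth-factor-driven endothelial tube area in a mixed cell culture, no cutoff stated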). The settings on record: VEGF-stimulated ADSC/ECFC co-culture, at 10 µM, stronger effect = higher value.
Test [5] can be described thus: GLP1 release stimulators, primary, NCI-H716, NPC library (AID 1117341;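 active = compound raises GLP1 secretion from the human gut endocrine cells, with no numeric limit stated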). The conditions noted are these: NCI-H716 cells, at 10 µM, stronger effect = higher value.
Test [6] in a line: HCT116 colon cancer cell growth inhibition, primary screen, CellTiter-Glo luminescence, NPC library (AID 1117342;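 active = compounds that lower survival of HCT116 colon cancer cells in the luminescence readout, no numeric limit stated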). The settings on record: at 20 µM (top of the series).
A short description of test [7]: reduced SW480 viability measured with CellTiter-Glo, NPC library, primary (AID 1117343;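 active = compounds that lower viability of the colon cancer cells in the luminescence readout, with no numeric limit stated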). The settings on record: CellTiter-Glo luminescence; at 20 µM (top of the series).
Test [8] in a line: NPC library primary testing for decreased DLD-1 cell viability via CellTiter-Glo (AID 1117346;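 active = compounds that lower survival of DLD-1 colon cancer cells in the luminescence readout, no cutoff given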). The settings on record: DLD-1 viability, CellTiter-Glo luminescence; at 20 µM (top of the series).
The target of test [9] is 6-phosphogluconate dehydrogenase, decarboxylating (Homo sapiens) (UniProt P52209). The test is described as follows: inhibition of human phosphogluconate dehydrogenase – biochemical, recombinant enzyme, NADPH absorbance, primary screen (AID 1159550;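 active = at least 20% inhibition of 6-phosphogluconate dehydrogenase activity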). The settings on record: recombinant 6PGD, NADPH absorbance 341 nm; at 10 µM; stronger effect = higher value.
Chain of 6-phosphogluconate dehydrogenase, decarboxylating (Homo sapiens) (P52209 whole entry, looked up): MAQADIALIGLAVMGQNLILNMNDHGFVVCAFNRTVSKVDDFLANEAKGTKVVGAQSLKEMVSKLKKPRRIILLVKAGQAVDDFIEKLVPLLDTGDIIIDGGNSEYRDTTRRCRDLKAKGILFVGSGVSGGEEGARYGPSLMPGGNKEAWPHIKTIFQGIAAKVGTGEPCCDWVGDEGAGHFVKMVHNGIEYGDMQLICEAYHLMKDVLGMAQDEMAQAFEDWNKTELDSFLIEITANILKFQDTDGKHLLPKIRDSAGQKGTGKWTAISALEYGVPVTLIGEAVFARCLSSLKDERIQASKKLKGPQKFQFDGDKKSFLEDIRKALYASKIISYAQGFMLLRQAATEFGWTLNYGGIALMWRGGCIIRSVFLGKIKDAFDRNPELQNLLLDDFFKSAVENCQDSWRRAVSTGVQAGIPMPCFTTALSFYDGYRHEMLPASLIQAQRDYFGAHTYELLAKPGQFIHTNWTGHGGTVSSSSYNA
Test [10] is described as follows: EMT-state selective cytotoxicity in co-culture – imaging, PC-3E GFP, TEM4-18 mCherry, primary screen (AID 1345086;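 active = compounds killing one labelled cell type while sparing the other, by normalised counts and ratio limits, not self-fluorescent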;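 as to all read-outs here: cells exposed to compound for 72 h before imaging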;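 as to red/green cell ratio (normalised): normalised mesenchymal count divided by normalised epithelial count so high means epithelial killing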). The conditions noted are these: PC-3E GFP / TEM4-18 mCherry co-culture, imaging cell counts, at 1 µM; for red/green cell ratio (normalised): actives lie on both sides.
The subject of test [11] is Aerobactin synthetase IucA (Klebsiella pneumoniae hvKP1). The test is described as follows: IucA enzyme inhibition, primary screen, biochemical, Spectrum library (AID 1346200; call rule not given here;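 also: 100% = wells without compound and 0% = wells lacking enzyme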). The settings on record: malachite green pyrophosphate, A620, at 8 µM, stronger effect = lower value.
Test [12] is described as follows: viability loss with induced miR-34 in A549 – imaging, A549 dox-inducible miR-34, nuclei and caspase counts, primary screen (AID 1347080). The conditions noted are these: A549 miR-34 inducible, Hoechst nuclei count, 48 h.
The target of test [13] is NAD(+) hydrolase SARM1 (Homo sapiens) (UniProt Q6SZW1). As to the kind of experiment: blocking NAD cleavage by SARM1 SAM-TIR – cell lysate, NAD-Glo luminescence (AID 1508614;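 active = compound whose remaining NAD level is above about 45 nM, limit read from the data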;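 also: higher remaining NAD means stronger inhibition of SARM1 NADase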). The settings on record: SAM-TIR HEK293T lysate NADase, at 1 µM, stronger effect = higher value.
Chain of NAD(+) hydrolase SARM1 (Homo sapiens) (Q6SZW1 whole entry, looked up): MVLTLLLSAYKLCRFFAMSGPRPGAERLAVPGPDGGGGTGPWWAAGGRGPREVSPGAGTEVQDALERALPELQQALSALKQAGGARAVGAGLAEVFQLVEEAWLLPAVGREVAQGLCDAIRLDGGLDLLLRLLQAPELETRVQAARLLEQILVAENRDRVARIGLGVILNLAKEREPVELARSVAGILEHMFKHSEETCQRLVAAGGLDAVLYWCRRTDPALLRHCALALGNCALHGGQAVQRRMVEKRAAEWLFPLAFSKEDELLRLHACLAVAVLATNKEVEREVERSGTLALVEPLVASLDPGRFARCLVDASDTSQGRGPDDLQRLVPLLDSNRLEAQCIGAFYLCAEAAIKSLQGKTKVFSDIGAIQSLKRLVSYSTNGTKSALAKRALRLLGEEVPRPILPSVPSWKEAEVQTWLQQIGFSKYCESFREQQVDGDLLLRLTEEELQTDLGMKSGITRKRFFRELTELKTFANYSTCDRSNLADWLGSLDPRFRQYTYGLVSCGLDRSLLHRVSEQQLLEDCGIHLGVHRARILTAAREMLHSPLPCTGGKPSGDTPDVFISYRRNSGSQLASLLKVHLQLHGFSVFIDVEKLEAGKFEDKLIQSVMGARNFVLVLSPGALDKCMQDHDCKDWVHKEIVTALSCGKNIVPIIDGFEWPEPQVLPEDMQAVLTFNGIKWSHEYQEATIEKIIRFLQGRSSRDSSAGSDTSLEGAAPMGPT
Test [14] can be described thus: yeast 75Q aggregation reduction – 75Q-TubU reporter (AID 1593). The settings on record: Yeast 75Q polyglutamine aggregation reporter.
Test [15] can be described thus: blockers of cytochrome c efflux from mitochondria – biochemical, purified mitochondria (AID 1603).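 Also: mouse liver mitochondria challenged with calcium chloride; signal normalized to the plate average as 100%.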 The settings on record: stronger effect = lower value.
Test [16] can be described thus: polyglutamine aggregate formation blockers (AID 1604). The conditions noted are these: polyglutamine-induced protein aggregation inhibition assay; stronger effect = higher value; tested at 2.5 µM.
The nature of test [17]: P. berghei load reduction in hepatocytes – cell-based, HepG2, luciferase luminescence, HepG2 viability, primary screen (AID 624349; in the data active = parasite load remaining mostly below about 12%, no sharp cut-off; inactive = mostly above about 10%;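 also: 100% = mean of DMSO negative control wells on the same plate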). The settings on record: P. berghei liver stage in HepG2, luciferase luminescence, concentration not given here; parasite load remaining: stronger effect = lower value; viability: measured here: HepG2 viability without parasites.
Test [18] is described as follows: MELAS cybrid and Rieske KO viability enhancers – cell-based, MELAS cybrids, Rieske KO mouse fibroblasts, CellTiter-Glo, primary screen (AID 1508586;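 active = mean z-score across replicates of 1.96 or higher in either the MELAS or the Rieske mutant cell line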;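 also: z relative to plate mean and SD of compound and empty wells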). The conditions noted are these: low glucose.
Test [19] has as its target Mitogen-activated protein kinase 7 (Homo sapiens) (UniProt Q13164). As to the kind of experiment: Gal4-ERK5 driven luciferase induction – cell-based, HTS, primary screen (AID 1508626;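 active = luciferase signal above three times the same-plate solvent-only control wells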;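 also: luciferase driven by Gal4-ERK5 fusion binding five Gal4 sites before minimal TATA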). The settings on record: HeLa Gal4-ERK5 transactivation, 18 h, at 5 µM, stronger effect = higher value.
The mark [20] stands for this setting: measured here: epithelial PC-3E GFP cell survival.
The mark [21] stands for this setting: measured here: mesenchymal TEM4-18 mCherry cell survival.
The mark [22] stands for this setting: measured here: relative caspase fold change +Dox/-Dox.
[23] abbreviates: measured here: total cells with miR-34 induction, stronger effect = lower value.
[24] abbreviates: measured here: total cells without miR-34 induction.
Where [25] appears, read: MELAS cybrid survival, CellTiter-Glo 48 h, stronger effect = higher value.
Setting [26] is: Rieske KO mouse fibroblast survival, CellTiter-Glo 72 h.

Where “and” joins values, the source holds several entries; their conditions need not be identical. Identical values can stand only once. Calls of active or inactive are those of the source.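 The calls were made as follows, unless noted: active = compounds whose cell count with miR-34 switched on is under 0.7 times the count with it off; inactive = the rest.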

Chain of Mitogen-activated protein kinase 7 (Homo sapiens) (Q13164 whole entry, looked up, the tested form may be a part): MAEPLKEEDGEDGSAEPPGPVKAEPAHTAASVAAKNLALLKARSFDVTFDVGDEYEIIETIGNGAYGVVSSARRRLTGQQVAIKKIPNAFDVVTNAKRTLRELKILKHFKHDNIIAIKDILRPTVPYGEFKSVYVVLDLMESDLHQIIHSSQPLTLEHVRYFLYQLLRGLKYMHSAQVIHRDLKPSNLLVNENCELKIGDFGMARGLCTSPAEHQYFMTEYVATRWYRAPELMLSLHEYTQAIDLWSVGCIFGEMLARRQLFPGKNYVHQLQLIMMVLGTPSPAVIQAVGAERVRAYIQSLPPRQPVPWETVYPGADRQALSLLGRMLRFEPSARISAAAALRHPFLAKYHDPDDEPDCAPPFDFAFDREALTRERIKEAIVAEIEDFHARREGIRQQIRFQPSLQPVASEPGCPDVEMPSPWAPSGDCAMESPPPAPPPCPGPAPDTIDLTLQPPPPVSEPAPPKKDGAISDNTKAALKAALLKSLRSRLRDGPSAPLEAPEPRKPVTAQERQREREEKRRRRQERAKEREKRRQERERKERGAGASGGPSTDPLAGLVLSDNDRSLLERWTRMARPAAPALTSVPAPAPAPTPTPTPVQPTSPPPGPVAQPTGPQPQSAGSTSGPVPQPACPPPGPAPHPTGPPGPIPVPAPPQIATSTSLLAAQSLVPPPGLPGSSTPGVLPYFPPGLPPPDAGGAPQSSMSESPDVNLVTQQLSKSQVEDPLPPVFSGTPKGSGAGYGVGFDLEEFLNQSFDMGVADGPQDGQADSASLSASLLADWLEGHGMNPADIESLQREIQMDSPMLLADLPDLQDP

Take `COP(=S)(OC)Oc1ccc(SC)c(C)c1`: the nuclear beta-catenin stimulation in test [1] (at 10 µM) was 1.4% (inactive); in test [1] (stimulation, at 2 µM) it was 1.3%. The insulin secretion stimulation in [2] is -2.2% (inactive). For the same compound, the viability decrease in test [3] was 16.1% (inactive). Also, the tube area decrease in test [4] was 13.4% (inactive). Also, the GLP1 secretion stimulation in test [5] is -0.1% (inactive). The inhibition of viability in [6] is -20.4% (inactive). Also, the viability decrease (inhibition) in test [7] is 89.6% (active); in test [8] it was 8.15% (inactive). Besides, the inhibition in test [9] is 9.75% (inactive). Moreover, the red/green cell ratio (normalised) in test [10] was 0.97 (inactive). In addition, the normalised cell number in [10] (setting [20]) stood at 1.03; in test [10] (setting [21]) it was 1. For the same compound, the activity remaining in test [11] is 92.7% (inactive). For the same compound, the fold change in test [12] (stronger effect = lower value) was 0.917 (inactive); in [12] (setting [22]) it was 0.928. In addition, the cell count was determined as 9260 in [12] (setting [23]) and 10100 in test [12] (setting [24]).
In the case of `CCOP(=S)(OCC)Oc1cc(C)nc(C(C)C)n1`, the nuclear beta-catenin stimulation in test [1] (at 10 µM) was -0.5% (inactive); in test [1] (stimulation, at 2 µM), 0.1%. Besides, the insulin secretion stimulation in test [2] was 0.4% (inactive). For the same compound, the viability decrease in test [3] was -71.8% (inactive). For the same compound, the tube area decrease in test [4] is 0.2% (inactive). In addition, the GLP1 secretion stimulation in test [5] was -1.4% (inactive). Moreover, the inhibition of viability in [6] is 11.6% (inactive). The viability decrease (inhibition) in test [7] is 34% (inactive); in [8], 2.6% (inactive). Moreover, the inhibition in test [9] was -22.8% (inactive). The red/green cell ratio (normalised) in [10] is 1 (inactive). Also, the normalised cell number in test [10] (setting [20]) and in [10] (setting [21]) was 1 in each case. Further, in test [11], the activity remaining was 77.6% (inactive). In addition, the fold change in [12] (stronger effect = lower value) is 0.932 (inactive); in test [12] (setting [22]), 1.33. The cell count in test [12] (setting [23]) turned out to be 9160; in [12] (setting [24]), 9830. In addition, in test [13], the remaining NAD is 10 nM (inactive).
In the case of `O=[N+]([O-])O[C@H]1CO[C@H]2[C@@H]1OC[C@H]2O[N+](=O)[O-]`, the score in test [14] was found to be 1.7. Besides, in test [15], the cytochrome c release ratio was 0.66. The inhibition of aggregation in [16] was found to be 83.1%. Moreover, the parasite load remaining in test [17] was 88.7% (inactive) and 89.6% (inactive) and 73.9% (inactive). Besides, the viability in test [17] is 101% and 72.5% and 103%. The nuclear beta-catenin stimulation in [1] (at 10 µM) is 1.4% (inactive); in test [1] (stimulation, at 2 µM), 0.8%. In [2], the insulin secretion stimulation was 0.2% (inactive). The viability decrease in test [3] was -35.2% (inactive). The tube area decrease in [4] is 2.7% (inactive). For the same compound, the GLP1 secretion stimulation in test [5] was -0.1% (inactive). For the same compound, the inhibition of viability in test [6] was -4.45% (inactive). Also, the values for the viability decrease (inhibition) in test [7] and in test [8] were 10.7% (inactive) and -9.7% (inactive), respectively. Further, the inhibition in test [9] is -5.58% (inactive). For the same compound, in [10], the red/green cell ratio (normalised) was 1.14 (inactive). Moreover, the normalised cell number in test [10] (setting [20]) was 1.17; in test [10] (setting [21]) it was 1.33. Besides, in test [11], the activity remaining was 86.8% (inactive). The fold change in test [12] (stronger effect = lower value) was 0.842 (inactive) and 0.816 (inactive); in test [12] (setting [22]), 1.05 and 0.822. The cell count was 8050 and 10900 in [12] (setting [23]); 9560 and 13300 in test [12] (setting [24]). For the same compound, the z-score in [18] (setting [25]) was -0.72 (inactive); in test [18] (setting [26]), -0.455. Moreover, the remaining NAD in [13] was 10 nM (inactive). In addition, in test [19], the luciferase signal was 164 AU (inactive).
Regarding `Cc1cc(O)ccc1Cl`, the score in test [14] is 0.98. Moreover, in test [15], the cytochrome c release ratio came out at 1.22. In test [16], this compound yielded an inhibition of aggregation of 88%. For the same compound, the parasite load remaining in [17] is 125% (inactive) and 54.1% (inactive). For the same compound, the viability in test [17] is 73.3% and 86.2%. For the same compound, the nuclear beta-catenin stimulation is 0.9% (inactive) in test [1] (at 10 µM) and 1.9% in test [1] (stimulation, at 2 µM). The insulin secretion stimulation in [2] was 0.3% (inactive). Also, the viability decrease in test [3] was -17% (inactive). Further, in test [4], the tube area decrease was 1.5% (inactive). Moreover, the GLP1 secretion stimulation in test [5] was 0.3% (inactive). The inhibition of viability in test [6] is 3.83% (inactive). Moreover, the viability decrease (inhibition) was 26.8% (inactive) in test [7] and -3.4% (inactive) in test [8]. In [9], the inhibition is 3.62% (inactive). The red/green cell ratio (normalised) in test [10] was 1.21 (inactive). Moreover, the normalised cell number in test [10] (setting [20]) turned out to be 1.13; in test [10] (setting [21]) it was 1.36. The activity remaining in test [11] was 115% (inactive). Besides, the fold change in [12] (stronger effect = lower value) is 0.943 (inactive) and 0.921 (inactive); in test [12] (setting [22]) it was 0.551 and 0.785. Also, the cell count in test [12] (setting [23]) was 8310 and 10900; in test [12] (setting [24]), 8820 and 11800. Besides, the values for the z-score in [18] (setting [25]) and in test [18] (setting [26]) were -0.196 (inactive) and -0.163, respectively. For the same compound, the remaining NAD in [13] was 10 nM (inactive). Besides, the luciferase signal in test [19] was 32 AU (inactive).

The term inhibition denotes the change of the read-out against control, counted positive when it falls. As usually defined, the viability is a read-out of living cells in per cent, often relative to untreated cells.
